Results: PubChem BioAssay AID1159580 (chemical genetic matrix, 2015)
The campaign covered roughly 5,500 compounds. About 2,000 (36%) were called active. About 18% were inconclusive and are not listed. No stated cut-off is given here; in the data, active means normalized growth mostly below about 0.91 (no sharp cut-off); inconclusive means no clear call, values can overlap the other calls; inactive means mostly above about 0.92. The list shows a part of the results.

Experiment: chemical genetic growth profiling, strain panel (AID 1159580);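 further: tested at 20 µM; growth read once vehicle control cultures reached saturation at 30 °C; 1 = growth at the plate median or of vehicle wells; lower values mean less growth of the strain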
Details: growth OD

Measured: normalized growth

COc1ccccc1CC(=O)NC1CCN(Cc2ccccc2)CC1
inactive: S. cerevisiae deletion strains, locus YAL013W, strain DEP1, active compounds read low 1.01 | S. cerevisiae deletion strains, locus YBR229C, strain ROT2, active compounds read low 1 | S. cerevisiae deletion strains, locus YDL101C, strain DUN1, active compounds read low 1.01 | S. cerevisiae deletion strains, locus YDL134C, strain PPH21, active compounds read low 1.02 | S. cerevisiae deletion strains, locus YDR150W, strain NUM1, active compounds read low 0.993 | S. cerevisiae deletion strains, locus YEL061C, strain CIN8, active compounds read low 1.02 | S. cerevisiae deletion strains, locus YGR078C, strain PAC10, active compounds read low 1.01 | S. cerevisiae deletion strains, locus YGR229C, strain SMI1, active compounds read low 1.02 | S. cerevisiae deletion strains, locus YHR030C, strain SLT2, active compounds read low 0.943 | S. cerevisiae deletion strains, locus YHR087W, strain rtc3, active compounds read low 0.998 | S. cerevisiae deletion strains, locus YJR043C, strain POL32, active compounds read low 1.01 | S. cerevisiae deletion strains, locus YJR075W, strain HOC1, active compounds read low 1.02 | S. cerevisiae deletion strains, locus YKL190W, strain CNB1, active compounds read low 1.01 | S. cerevisiae deletion strains, locus YLR039C, strain RIC1, active compounds read low 0.947 | S. cerevisiae deletion strains, locus YLR058C, strain SHM2 (second series), active compounds read low 1.01 | S. cerevisiae deletion strains, locus YLR085C, strain ARP6, active compounds read low 1.04 | S. cerevisiae deletion strains, locus YLR262C, strain YPT6, active compounds read low 0.826 | S. cerevisiae deletion strains, locus YML094W, strain GIM5, active compounds read low 0.991 | S. cerevisiae deletion strains, locus YMR219W, strain ESC1, active compounds read low 1.01 | S. cerevisiae deletion strains, locus YMR263W, strain SAP30, active compounds read low 1.02 | S. cerevisiae deletion strains, locus YMR307W, strain GAS1, active compounds read low 1.11 | S. cerevisiae deletion strains, locus YNL153C, strain GIM3, active compounds read low 1.01 | S. cerevisiae deletion strains, locus YNL298W, strain CLA4 (second series), active compounds read low 1.04 | S. cerevisiae deletion strains, locus YNL322C, strain KRE1, active compounds read low 1 | S. cerevisiae deletion strains, locus YNR030W, strain Alg12, active compounds read low 1.02 | S. cerevisiae deletion strains, locus YOL006C, strain TOP1, active compounds read low 0.947 | S. cerevisiae deletion strains, locus YPL055C, strain LGE1, active compounds read low 1.01 | S. cerevisiae deletion strains, locus YPL241C, strain CIN2, active compounds read low 1.13 | S. cerevisiae deletion strains, locus YPR135W, strain CTF4, active compounds read low 1.07 | S. cerevisiae strains, strain wild type, active compounds read low 1.02
